The list is not random: actives were taken first. Their share in the collection is about 5.2%.
Coupling enz = coupling enzyme interference in Giardia aldolase counter-screen. coupling enzyme system counterscreen, AmpLite Red fluorescence. activity change, negative = inhibition, % at 58.2 µM, hits read low. 290,000 compounds, 0.67% hits; in the data active = activity change below about -30%
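Compounds tested against the coupling enzymes alone at 57.5 uM final; readout was AmpLite Red fluorescence (525/598 nm) after 20 min at RT.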
Tau fibril FP = inhibitors of human tau fibril formation; P10636; K18 P301L tau heparin fibrillization, Alexa594 FP, 6 h; Potency, µM (titrated, usually from 57.7 µM), for the others: at the top dose activity, negative = inhibition, most hits filed as inhibitors; 280,000 compounds, 0.39% hits; AID 1468; also: potency is read from the fitted curve at half-maximal effect; nearly all actives have a fitted effect of over 55% in size
Target sequence (P10636 561-689 P618L limits assumed): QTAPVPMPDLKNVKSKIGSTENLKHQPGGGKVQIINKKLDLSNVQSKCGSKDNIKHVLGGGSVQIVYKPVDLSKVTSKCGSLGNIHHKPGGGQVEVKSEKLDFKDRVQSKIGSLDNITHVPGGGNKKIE
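Human K18 P301L fragment (15 uM unlabeled plus 0.24 uM Alexa 594-labeled) in 100 mM sodium acetate pH 7 with compound, aggregation induced by 20 uM heparin for 6 hr at 37 C. ThT (30 uM) added for 1 hr, then Alexa 594 FP read.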
Sfp inh = Sfp phosphopantetheinyl transferase inhibition; Q9F4F7; Biochemical Sfp PPTase activity, qHTS; Potency, µM, for the others: largest response in the series, negative = inhibition, usual class: inhibitors; 310,000 compounds, 3.5% hits;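 also: the enzyme is Sfp with the accession as filed and its product quenches rhodamine fluorescence; potency is read from the fitted curve at half-maximal effect; 0% = enzyme reaction without inhibitor and -100% = no enzyme wells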
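Sfp 15 nM + cpd, 15 min RT; start w/ rhodamine-CoA 5 uM, BHQ-2-YbbR 12.5 uM (final); 50 mM Hepes pH 7.6, 10 mM MgCl2, 0.01% NP-40, 0.01% BSA; read 525/598 nm at 0 and 30 min.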
Tau fibril ThT = blocks human tau fibril formation measured by thioflavin T | P10636 | recombinant tau K18 P301L, heparin-induced fibrillization, ThT fluorescence | Potency, µM (titrated, usually from 57.4 µM), inactives show at the top dose activity, negative = inhibition, usual class: inhibitors | 270,000 compounds, 2.1% hits; also: potency is read from the fitted curve at half-maximal effect; nearly all actives have a fitted effect of over 55% in size
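Aggregation was driven by heparin (20 uM final) acting on recombinant tau […] bearing P301L in 100 mM sodium acetate pH 7; fibrils were detected with Thioflavin T.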
Tau fluor counter = counter-screen for tau fibril formation inhibitors; tau K18 P301L Alexa594 fluorescence, heparin fibrillization; Potency, µM (series often up to 57.7 µM), for the others: top-dose activity change, negative = decrease; 280,000 compounds, 0.93% hits; also: potency is read from the fitted curve at half-maximal effect; nearly all actives have a fitted effect of over 55% in size
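Human tau K18 P301L (15 uM unlabeled, 0.24 uM Alexa 594-labeled) in 100 mM sodium acetate pH 7 with 20 uM heparin, 6 hr at 37 C. ThT 30 uM added, 1 hr ambient; Alexa 594 FP and total fluorescence read at 555/632 nm.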
Numbers without * were called inactive; u = inconclusive; x = no result shown; ! = not active in a repeat; [ ] = another dose, or the depositor's remark. Unless noted, calls follow the shape of the dose curve; as a rule, active = well fitted curve in the direction sought with a large enough effect; inconclusive = small, poorly fitted or top-dose-only effect, or another doubt; inactive = no such curve, though single readings can be large; an effect the other way counts as inactive or inconclusive. Unless noted, % is scaled to controls: 0 for no effect and ±100 for the full control effect.

SMILES	Coupling enz	Tau fibril FP	Sfp inh	Tau fibril ThT	Tau fluor counter
O=C(CC(=O)c1cc(Cl)ccc1O)c1ccccc1	-2	-15%	-62%	u	-27%
O=C(O)Cc1cc2ccccc2nc1C(=O)O	1	2%	79µM*	-13%	-10%
CC(=O)Nc1ccc(-c2csc(Nc3cc(C)ccn3)n2)cc1	-12	8%	-22%	7.1µM*	16µM*[quencher]
CCCCC(CC)CN=C(N)NC(N)=NCCCCCCN=C(N)NC(N)=NCC(CC)CCCC (stereo not drawn)	-1	8%	14µM*	-6%	1%
Cc1ccc(CNC(=O)[C@H](C)[C@H]2C[C@]2(C)[C@H](NC(=O)OCc2ccccc2)c2ccccc2)o1	1	-4%	50µM*	u	-11%
Cc1ccc(-n2c(=O)c3c4c(sc3n(Cc3ccccc3C)c2=O)CCC4)cc1C	x	3%	x	-3%	-9%
CCN(CC)CCOC(=O)c1ccc(N/C=C(/C#N)c2nc(-c3cc4ccccc4oc3=O)cs2)cc1	2	x	-29%	x	x
O=C(NCc1ccc(F)cc1)C1CCN(S(=O)(=O)c2ccc3c(c2)CCCN3C(=O)C2CCC2)CC1	x	10%	x	-8%	-3%
O=C1C=CC(=O)C2=C1C1c3ccccc3C2c2ccccc21	-11	35µM*	3.2µM*	20µM*	u
O=C(Nc1cccc(O)c1)c1cc(S(=O)(=O)N2CCCC2)ccc1Cl	3	4%	5%	-16%	-11%
C/C(CC(=O)Nc1ccc(Cl)c(C(F)(F)F)c1)=N\NC(=O)c1cc2ccccc2cc1O	-2	-5%	21%	13µM*	16µM*[quencher]
COc1cc(C)c(CNc2cccc(C)c2)cc1C	1	3%	u	4%	-3%
CC(C)CC(=O)NCc1nc2cccnc2n1Cc1ccccc1	x	2%	x	-5%	-8%
CC1=Nc2ccccc2/C1=C/c1sc(=N)n(-c2nccs2)c1O	-7	u	-13%	5µM*	11µM*[quencher]
N#Cc1ncc(-c2ccc3c(c2)OCCOCCOCCOCCOCCO3)nc1C#N	3	u	3%	22µM*	-10%
COc1cccc(Nc2nc(-c3sc(NC(=O)CC(C)C)nc3C)cs2)c1	-1	6%	14%	16µM*	16µM*[quencher]
CCN1CCN(C(=S)c2ccc([N+](=O)[O-])cc2)CC1	-7	-6%	13µM*	-1%	3%
O=C(N/N=C/c1ccc(-c2cccc([N+](=O)[O-])c2)o1)c1ccc([N+](=O)[O-])cc1	-3	10%	2%	5.6µM*	u
O=[N+]([O-])c1cc(/C=N/O)ccc1Sc1ccccc1	-17	-5%	71µM*	u	u
COc1cc(NC(=O)c2ccccc2)c(OC)cc1NC(=O)CSc1[nH]c(=O)cc(C)c1C#N	4	x	-7%	x	x
CCn1cc(C(=O)NCc2ccc(C)o2)c2cc(OC)c(OC)cc2c1=O	-5	u	35µM*	u	-14%
CC12CN3CC(C)(CN(C1)C3c1c[nH]c3ccccc13)C2=O (stereo not drawn)	2	-1%	21%	3%	2%
Clc1ss/c(=N\c2ccccn2)c1Cl	-1	-15%	35µM*	u	-10%
Cc1nc2sc(C(c3ccco3)N3CCC(C)CC3)c(O)n2n1 (stereo not drawn)	0	0%	16µM*	-9%	2%
COCCCNC(=O)CN1C(=O)c2cccnc2Sc2ccccc21	x	8%	x	4%	15%
SMILES	Coupling enz	Tau fibril FP	Sfp inh	Tau fibril ThT	Tau fluor counter
COCc1cc(Sc2ccc(Cl)cc2)nc(C)n1	4	-5%	17%	-2%	-3%
CC1=C(c2ccccc2)[N+](=O)C2(CCCC2)N1[O-]	4	-3%	-17%	-9%	4%
S=C(NCc1ccncc1)Nc1ccc(Br)cc1Cl	x	x	0%	x	x
Cc1[nH]c(=O)c(C#N)cc1-c1ccc2nccn2c1	3	-5%	-3%	6%	-2%
CC(=O)C1=C(c2ccc(Cl)c(Cl)c2)N(C(C)=O)n2cnnc2S1	x	u	x	4.5µM*	u
Cc1cccc(N2C(=O)C(Cl)=C(Nc3c(C)n(C)n(-c4ccccc4)c3=O)C2=O)c1C	-1	u	56µM*	u	-17%
CC1=CC(C)(C)Nc2ccc(OC(=O)C(Cc3ccccc3)N3C(=O)c4ccccc4C3=O)cc21 (stereo not drawn)	-5	11%	29%	-17%	u
COC(=O)C1=C[C@@H](C(=O)OC)C2C3=C(C(=O)[C@]2(CC(C)C)NC(=O)c2ccccc2)[C@H](C)n2c(=O)n(-c4ccccc4)c(=O)n2[C@@H]3C1 (stereo partly drawn)	0	x	3%	x	x
O=C(/C=C/c1cccc(O)c1)c1cccnc1	0	13%	-26%	-15%	5%
COc1ccc(NS(=O)(=O)c2ccc3[nH]c4c(c3c2)CCCCC4)cc1	x	-11%	x	u	3.5µM*[quencher]
COc1ccc(C(=O)O)cc1NC(=S)NC(=O)c1ccc(-c2ccc(Cl)cc2)o1	4	-15%	u	u	u
c1cnc2ccc(-c3ccc4ncccc4c3)cc2c1	2	x	10%	x	x
CCN(CC)C(=O)C1CCCN(C(=O)Nc2ccc3nsnc3c2)C1 (stereo not drawn)	4	u	-12%	14µM*	-20%
Nc1c(C(=O)NCCN2CCOCC2)c2nc3ccccc3nc2n1-c1ccccc1	-30*	1%	u	u	-13%
COC(=O)Cn1ncn2c(cc3oc(C)cc32)c1=O	-2	-7%	56µM*	-3%	3%
O=C(O)c1ccc(N/N=C/C2=C(N3CCOCC3)C(=C\c3ccccc3)/CC2)cc1	5	2%	50µM*	u	u
Cc1cc(/C([O-])=C(/C(=S)Nc2ccc(F)cc2)[n+]2ccccc2)c(C)n1-c1ccc(F)cc1	-8	-11%	u	28µM*	u
CCCOC(=O)c1ccc(Oc2cn[nH]c2-c2ccc(OCC(=O)NN)cc2O)cc1	2	6%	17%	-6%	28µM*[quencher]
CCOC(=O)C1CCC(CN(Cc2ccc(Cl)cc2)S(=O)(=O)c2cc(Cl)cc(Cl)c2)CC1 (stereo not drawn)	x	-2%	x	4%	3%
C=CCn1c(-c2cccc3ccccc23)n[nH]c1=S	4	1%	7%	-9%	-5%
Nc1n[nH]c(N)c1N=Nc1ccc(Cl)cc1Cl	0	7%	-18%	3.5µM*	u
COc1ccccc1NC(=O)CSc1nnc(NC(=O)Nc2ccc(C)cc2)s1	x	16µM*	x	3%	u
O=C(Nc1ccc(Cl)cc1)C(Cl)C(=O)c1ccccc1 (stereo not drawn)	0	x	28µM*	x	x
COc1ccc(CN2C(=O)/C(=C/c3ccc(-c4ccc(Cl)c(C(=O)O)c4)o3)SC2=S)cc1	2	-4%	50µM*	u	-4%
CCOc1ccc(N=C2Sc3nc4ccc(C)cc4cc3CN2CCOC)cc1	1	7%	u	u	u
CCc1nc2sc3c(c2c(=O)o1)CCCC3	-7	-2%	25µM*	u	-19%
Cc1cccc(-c2nc(CN3CCCC(C(=O)NCc4ccc(Cl)cc4)C3)c(C)o2)c1 (stereo not drawn)	x	8%	x	u	-14%
